The results in this text go back to PubChem BioAssay AID798 (PCMD, 2007).

The inhibition is the change of the read-out against control, counted positive when it falls.

The campaign covered roughly 220,000 compounds. About 300 (0.14%) were called active. The sample as a whole holds a higher share of actives than the screen did. Values without a mark were called inactive.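 How the source made its calls: active means inhibition of at least 40%; inactive means inhibition below 40%.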

The target in this test is Coagulation factor XI (Homo sapiens) (UniProt P03951). Put plainly: human FXIa protease inhibitors, primary screen, biochemical, 1536-well (AID 798).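 Further: fluorescence of freed AMC excited at 355 nm; 0% = enzyme without compound and 100% = no enzyme blank.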 As to conditions: purified FXIa, Boc-Glu-Ala-Arg-AMC fluorogenic substrate; at 5 µM; hits give high values.
Sequence of Coagulation factor XI (Homo sapiens) (P03951 19-387 limits assumed): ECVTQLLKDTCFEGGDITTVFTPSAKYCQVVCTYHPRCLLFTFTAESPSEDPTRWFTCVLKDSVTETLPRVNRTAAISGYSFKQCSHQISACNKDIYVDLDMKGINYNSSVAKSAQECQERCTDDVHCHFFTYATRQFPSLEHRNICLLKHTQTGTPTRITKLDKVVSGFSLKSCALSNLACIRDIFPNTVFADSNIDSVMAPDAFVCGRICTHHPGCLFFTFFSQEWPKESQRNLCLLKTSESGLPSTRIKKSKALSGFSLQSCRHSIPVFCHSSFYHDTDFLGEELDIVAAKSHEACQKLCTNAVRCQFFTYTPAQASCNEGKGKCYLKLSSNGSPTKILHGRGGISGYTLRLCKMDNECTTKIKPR
Sequence of Coagulation factor XI (Homo sapiens) (P03951 388-625 limits assumed): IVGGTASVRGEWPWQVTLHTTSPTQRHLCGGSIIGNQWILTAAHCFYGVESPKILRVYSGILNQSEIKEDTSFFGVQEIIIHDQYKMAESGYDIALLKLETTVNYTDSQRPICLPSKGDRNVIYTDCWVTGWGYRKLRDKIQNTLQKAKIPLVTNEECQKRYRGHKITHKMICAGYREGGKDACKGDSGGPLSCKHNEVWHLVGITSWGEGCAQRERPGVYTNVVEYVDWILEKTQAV
As to `NCC(O)c1ccc(O)cc1` (stereo not given), the inhibition was 47.9% (active).

On to `Cc1ccc(Cn2c(C)c3cnn(CC(=O)N4CCC5(CC4)OCCO5)c(=O)c3c2C)cc1`, for which the inhibition was -2.43%.

Regarding `CCCCCn1c(=O)c(C(=O)NCc2ccccn2)c(O)c2ccccc21`, the inhibition was 4.5%.

For `CC(C)c1ccc(-n2c(O)c(/C=N/N3CCOCC3)c(=O)[nH]c2=S)cc1`, the inhibition is -2.81%.

For `CSc1ccc(C(=O)C2CCCN(Cc3ccn[nH]3)C2)cc1` (stereo not given), the inhibition was 2.72%.
